Test results from PubChem BioAssay (NCI).
The panel holds about 83,000 compounds, 20% with a hit somewhere; the sample as a whole holds those more often.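 Values shown are percent growth following 48 h exposure of cells in 96-well plates to a single concentration of compound; below 10 was considered active.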 The source made the active and inactive calls.

system: HL-60(TB) leukemia; assay: NCI-60 one-dose screen, 48 h (100 = growth as untreated, 0 = no growth, -100 = all killed); details: 10 µM unless noted

Structure (SMILES) | growth
Cc1cc(=O)oc2c1ccc1oc(C(=O)c3ccccc3)c(C)c12 | 75.2% (inactive)
O=Nc1c(-c2c(O)[nH]c3cc(Br)ccc23)[nH]c2ccccc12 | -51.3% (active)
C[C@H]1[C@H]2C3=CC[C@@H]4[C@@]5(C)C/C(=C/c6ccncc6)C(=O)C(C)(C)[C@@H]5CC[C@@]4(C)[C@]3(C)CC[C@@]2(C(=O)N2CCN(C)CC2)CC[C@@H]1C | 57.3% (inactive)
Cc1cnc(SCc2ccc(Cl)cc2Cl)nc1Nc1ccc(Cl)c(Cl)c1 | 81% (inactive)
NC(=O)Nc1ccc2ncnc(Nc3cccc(O)c3)c2c1 | 105% (inactive)
Oc1c(I)cc(I)cc1CNCCCN(Cc1ccccn1)Cc1ccccn1 | -27.1% (active)
C=C(CNCCO)[C@@H]1CC[C@]2(CO)CC[C@]3(C)[C@H](CC[C@@H]4[C@@]5(C)CCC(NCCO)C(C)(C)[C@@H]5CC[C@]43C)[C@@H]12 (some centres not stated) | 66.2% (inactive)
CNCCCNc1nc2ccccc2c2c(=O)c3cc(F)ccc3sc12 | -5.1% (active)
CN1CCN(Cc2ccc(NC(=O)c3cc(C#Cc4cnc(N)c5ncccc45)n(C)n3)cc2C(F)(F)F)CC1 | 107% (inactive)
COC(c1ccc2ccccc2c1)C(C)C(F)F (configuration not stated) | 103% (inactive)
O=C1c2ccccc2Cc2cccc(Cl)c21 | 39.5% (inactive)
c1cncc(CNc2ccccc2-c2nnc(Nc3ccc4c(c3)OCO4)o2)c1 | -22.5% (active)
CC1=C(/C=C/C(C)=C/C=C(C(=O)O)\C(C)=C\C(=O)O)C(C)(C)CCC1 | 85.3% (inactive)
C#Cc1c(I)n(C2OC(CO[Si](C)(C)C(C)(C)C)C3OC(C)(C)OC32)c(=O)[nH]c1=O (configuration not stated) | 20.1% (inactive)
CCCCC(=O)Nc1nc2ccc(SCCC)cc2s1 | 19.5% (inactive)
Cc1ccc(C2CC(c3ccc(Nc4nc(NCCO)nc(Nc5ccc(Cl)cc5)n4)cc3)=NN2c2cc(Cl)cc(Cl)c2)cc1 (configuration not stated) | 100% (inactive)
O=C1C=C(Cl)C(=O)c2ccccc21 | 57.3% (inactive)
C=C(C)[C@@H]1CC[C@]2(C(=O)NNC(=O)c3cccnc3)CC[C@]3(C)[C@H](CC[C@@H]4[C@@]5(C)CCCNC(C)(C)[C@@H]5CC[C@]43C)[C@@H]12 | 66.9% (inactive)
NC(=S)N/N=C(/CCN1CCCC1)CC(C1=C(O)C2=CCCCC2OC1=O)c1ccccc1 (configuration not stated) | 72.9% (inactive)
CCN(CC)CCCC(Nc1c2ccc(Cl)cc2nc2ccc(OC)cc12)c1ccc(F)cc1 (configuration not stated) | -37.5% (active)
CC1C=CC(OC(=O)C(C)(O)CCC(O)(C(=O)OC2CC(O)C(C(C)C)CC2(C)O)C(C)C)(C(C)C)CC1 (configuration not stated) | -50.8% [4.63 µM] (active)
COc1cc(OC)cc(-c2ccc(-c3ccc(C(=N)N)s3)s2)c1 | -71.9% (active)
CCOC(=O)c1c(-c2ccccc2)n2c(=O)cc(C)c3c(O)c(O)cc1c32 | 11.7% (inactive)
CC(C)(C)OC(=O)CN1CCc2c(sc3ncnc(N/N=C/c4cccc5ccccc45)c23)C1 | -9.67% (active)
C=C1C(=O)O[C@H]2[C@H]1CC/C(COC(=O)NCc1ccc(Cn3c(=O)sn(CCCCC)c3=O)cc1)=C\CC[C@@]1(C)O[C@@H]21 | -40.4% (active)
O=C(N/N=C/[C@H](O)[C@H](O)[C@H](O)CO)c1ccc(NC(=O)c2cccnc2)cc1 | 100% (inactive)
Clc1ccc(-c2cnc3c(-c4ccnc(N5CCNCC5)c4)cnn3c2)cc1 | -33.7% (active)
